# Laboratory results published in PubChem BioAssay (Tox21).
# Records with an inconclusive call do not appear. Calls of active or inactive are those of the source. Unless noted, calls follow the shape of the dose curve; as a rule, active = well fitted cell-killing curve with a large enough effect in the repeat runs; inconclusive = weak or mixed curves, or effect the other way; inactive = no such curve, though single readings can be large or run the other way.
# Molecular target: Progesterone receptor (Homo sapiens) (UniProt P06401)
# Assay: qHTS assay to identify small molecule agonists of the progesterone receptor (PR) signaling pathway (AID 1346784; calls by dose curve; also: nearly all actives have a fitted effect of over 30% in size)
# Details: PR-UAS-bla HEK293T, beta-lactamase FRET ratio, 16 h; series mostly up to 92.4 µM; activation: at the top concentration
# Summary of the method: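 Seed PR-UAS-bla HEK 293T cells (2% charcoal-stripped FBS), incubate 6 hr at 37C; add compounds in DMSO, 16 hr at 37C; add LiveBLAzer B/G substrate, 2 hr RT; read fluorescence intensity.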
# % is scaled to controls: 0 for no effect and ±100 for the full control effect.
# Chain of Progesterone receptor (Homo sapiens) (P06401 whole entry, looked up): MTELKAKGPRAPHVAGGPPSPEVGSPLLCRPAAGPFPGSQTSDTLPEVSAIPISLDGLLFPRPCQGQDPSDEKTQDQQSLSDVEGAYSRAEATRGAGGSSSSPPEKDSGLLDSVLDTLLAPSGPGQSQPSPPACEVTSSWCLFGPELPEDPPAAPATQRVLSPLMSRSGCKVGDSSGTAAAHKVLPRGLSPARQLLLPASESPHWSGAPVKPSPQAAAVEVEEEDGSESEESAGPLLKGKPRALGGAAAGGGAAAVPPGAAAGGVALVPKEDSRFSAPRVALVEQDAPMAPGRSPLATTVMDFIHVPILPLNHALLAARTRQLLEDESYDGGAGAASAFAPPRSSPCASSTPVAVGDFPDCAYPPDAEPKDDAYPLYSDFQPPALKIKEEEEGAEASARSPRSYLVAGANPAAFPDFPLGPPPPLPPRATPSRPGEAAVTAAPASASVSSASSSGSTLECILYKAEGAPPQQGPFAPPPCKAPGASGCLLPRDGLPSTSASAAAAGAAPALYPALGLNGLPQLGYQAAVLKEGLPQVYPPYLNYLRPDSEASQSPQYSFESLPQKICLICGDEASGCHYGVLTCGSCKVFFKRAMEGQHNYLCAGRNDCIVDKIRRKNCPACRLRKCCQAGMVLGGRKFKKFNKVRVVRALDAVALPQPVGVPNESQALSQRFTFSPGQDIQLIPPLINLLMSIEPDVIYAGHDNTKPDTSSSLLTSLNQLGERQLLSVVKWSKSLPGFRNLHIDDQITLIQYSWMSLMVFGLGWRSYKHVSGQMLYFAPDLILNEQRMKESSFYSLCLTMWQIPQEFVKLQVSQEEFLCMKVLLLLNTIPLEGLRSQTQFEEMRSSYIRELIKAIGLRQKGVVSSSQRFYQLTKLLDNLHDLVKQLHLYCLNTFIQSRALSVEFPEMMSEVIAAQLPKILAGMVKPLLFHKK
row,SMILES,activation
1,CN1CC(=O)N2[C@H](c3ccc4c(c3)OCO4)c3[nH]c4ccccc4c3C[C@@H]2C1=O,-1.21% [at 42.5 µM] (inactive)
2,COc1cc(Nc2c(C#N)cnc3cc(OCCCN4CCN(C)CC4)c(OC)cc23)c(Cl)cc1Cl,-1.08% [at 42.5 µM] (inactive)
3,CCOC(=O)c1ccc(O)c(O)c1,-1.35% [at 42.5 µM] (inactive)
4,Oc1c(I)cc(I)c2cccnc12,15.6% [at 42.5 µM] (inactive)
5,OC[C@H]1O[C@@H](n2cnc3c(=S)nc[nH]c32)[C@H](O)[C@@H]1O,-1.86% [at 42.5 µM] (inactive)
6,O=C1NC(=O)c2cc([N+](=O)[O-])ccc21,7.63% (inactive)
7,Cc1cc2c(OCC(CNC(C)(C)C)OC(=O)c3ccccc3)cccc2[nH]1 (stereo not drawn),-4.98% [at 42.5 µM] (inactive)
8,CCOc1ccc(Cc2nccc3cc(OCC)c(OCC)cc23)cc1OCC,-3.33% [at 42.5 µM] (inactive)
9,C[C@@]12CCC[C@H]1[C@@H]1CC[C@H]3C[C@@H](O)CC[C@]3(C)[C@H]1CC2,0.0445% [at 42.5 µM] (inactive)
10,Cc1[nH]cnc1CN1CCc2c(c3ccccc3n2C)C1=O,0.602% [at 42.5 µM] (inactive)
11,O=c1c(O)c(-c2ccc(O)cc2)oc2cc(O)cc(O)c12,-0.761% (inactive)
12,O=C(O)c1cccc(-c2noc(-c3ccccc3F)n2)c1,-1.43% [at 42.5 µM] (inactive)
13,Cc1cccc(O)c1N,0.194% (inactive)
14,Cc1ccccc1N=C(N)Nc1ccccc1C,-3.67% (inactive)
15,O[C@@H]1CO[C@H]2[C@@H]1OC[C@@H]2O,1.23% [at 42.5 µM] (inactive)
16,CCC(=O)OC,4.21% (inactive)
17,CC1CC(C)C(=O)C1=O (stereo not drawn),-0.63% (inactive)
18,CC(C)(O)c1ccc(CNC(=O)c2cccnc2Oc2ccc3nonc3c2)cc1,0.48% (inactive)
19,CC1=C(CC=O)C(C)(C)CCC1,5.1% (inactive)
20,O=C(CCc1ccc(O)cc1)c1c(O)cc(O)cc1O,-0.344% (inactive)
21,O=C(OC(=O)c1ccccc1)c1ccccc1,2.91% (inactive)
22,CC=C(Cl)Cl,1.28% (inactive)

# Molecular target: Progesterone receptor (Homo sapiens) (UniProt P06401)
# Assay: qHTS assay to identify small molecule antagonists of the progesterone receptor (PR) signaling pathway (AID 1346795; active = well fitted inhibition curve with a large enough effect in the signal ratio in the repeat runs, not every such curve was filed as active; the % refers to the signal ratio; also: potency is read from the fitted curve at half-maximal effect)
# Details: PR-UAS-bla HEK293T, beta-lactamase FRET ratio, 16 h; series mostly up to 92.4 µM; activity change, negative = inhibition: at the top concentration
# Summary of the method: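 Screening used a GripTite HEK293T line with PR-responsive UAS-beta-lactamase. Cells were challenged with compound in the presence of 1 nM R5020 final for 16 hr at 37C; B/G FRET substrate, 2 hr room temperature, fluorescence.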
SMILES,Potency,"activity change, negative = inhibition"
Cc1c(C)c2c(c(C)c1OC(=O)CCC(=O)OCCO)CC[C@@](C)(CCC[C@H](C)CCC[C@H](C)CCCC(C)C)O2,26.6 µM (active),
CN1CC(=O)N2[C@H](c3ccc4c(c3)OCO4)c3[nH]c4ccccc4c3C[C@@H]2C1=O,,10.6% [at 42.5 µM] (inactive)
CCOc1ccccc1O[C@H](c1ccccc1)[C@H]1CNCCO1,,-7.55% [at 42.5 µM] (inactive)
O=C=Nc1cccc(C(F)(F)F)c1,,-1.09% (inactive)
COc1cc(Nc2c(C#N)cnc3cc(OCCCN4CCN(C)CC4)c(OC)cc23)c(Cl)cc1Cl,11.9 µM (active),
CC(CN(C)C)C(C)(O)Cc1ccc(Cl)cc1 (stereo not drawn),,0.0745% [at 42.5 µM] (inactive)
CCOC(=O)c1ccc(O)c(O)c1,,-17.4% [at 42.5 µM] (inactive)
Oc1c(I)cc(I)c2cccnc12,7.5 µM (active),
CCCCCCCCCI,,0.987% (inactive)
O=C1NC(=O)c2cc([N+](=O)[O-])ccc21,,11.3% (inactive)
Cc1cc2c(OCC(CNC(C)(C)C)OC(=O)c3ccccc3)cccc2[nH]1 (stereo not drawn),,-20.8% [at 42.5 µM] (inactive)
CCOc1ccc(Cc2nccc3cc(OCC)c(OCC)cc23)cc1OCC,16.8 µM (active),
Cc1[nH]cnc1CN1CCc2c(c3ccccc3n2C)C1=O,,-0.131% [at 42.5 µM] (inactive)
O=c1c(O)c(-c2ccc(O)cc2)oc2cc(O)cc(O)c12,5.19 µM (active),
O=C(O)c1cccc(-c2noc(-c3ccccc3F)n2)c1,,11.4% [at 42.5 µM] (inactive)
Cc1cccc(O)c1N,30.9 µM (active),
CC1CC(C)C(=O)C1=O (stereo not drawn),,1.03% (inactive)
CC(C)(O)c1ccc(CNC(=O)c2cccnc2Oc2ccc3nonc3c2)cc1,,-20.8% (inactive)
CC1=C(CC=O)C(C)(C)CCC1,,17.7% (inactive)
CC(=O)NC1(c2cccc(F)c2)CCN(CC[C@@]2(c3ccc(Cl)c(Cl)c3)CN(c3ccccc3)C(=O)CO2)CC1,48.7 µM (active),
O=C(CCc1ccc(O)cc1)c1c(O)cc(O)cc1O,31.3 µM (active),
O=C(OC(=O)c1ccccc1)c1ccccc1,,7.53% (inactive)
CC=C(Cl)Cl,,3.17% (inactive)

# System: not listed separately
# Assay: qHTS assay to identify small molecule antagonists of the progesterone receptor (PR) signaling pathway - cell viability counter screen (AID 1346798); also: nearly all actives have a fitted effect of over 50% in size; also: potency is read from the fitted curve at half-maximal effect
# Details: PR-UAS-bla HEK293T viability, CellTiter-Glo luminescence, 16 h; series mostly up to 92.4 µM; activity change, negative = cytotoxicity: at the top concentration
# Summary of the method: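 Measures cytotoxicity in parallel with the PR antagonist reporter read: HEK293T PR-UAS-bla cells get compound and R5020 for 16 hr, and remaining viable cells are quantified by CellTiter-Glo luminescence.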
SMILES,"activity change, negative = cytotoxicity",Potency
CN1CC(=O)N2[C@H](c3ccc4c(c3)OCO4)c3[nH]c4ccccc4c3C[C@@H]2C1=O,18.3% [at 42.5 µM] (inactive),
CCOc1ccccc1O[C@H](c1ccccc1)[C@H]1CNCCO1,-17.6% [at 42.5 µM] (inactive),
O=C=Nc1cccc(C(F)(F)F)c1,13.2% (inactive),
COc1cc(Nc2c(C#N)cnc3cc(OCCCN4CCN(C)CC4)c(OC)cc23)c(Cl)cc1Cl,-2.84% [at 42.5 µM] (inactive),
CC(CN(C)C)C(C)(O)Cc1ccc(Cl)cc1 (stereo not drawn),-25.5% [at 42.5 µM] (inactive),
CCOC(=O)c1ccc(O)c(O)c1,25.8% [at 42.5 µM] (inactive),
OC1(c2ccccc2)CCNCC1,-1.54% [at 42.5 µM] (inactive),
CC(C)C[C@H](NC(=O)[C@H](CCc1ccccc1)NC(=O)CN1CCOCC1)C(=O)N[C@@H](Cc1ccccc1)C(=O)N[C@@H](CC(C)C)C(=O)[C@@]1(C)CO1,-14.6% [at 42.5 µM] (inactive),
CO/N=C(/C(=O)N[C@@H]1C(=O)N2C(C(=O)O)=C(COC(N)=O)CS[C@H]12)c1ccco1,9.19% (inactive),
Oc1c(I)cc(I)c2cccnc12,26.7% [at 42.5 µM] (inactive),
CCCCCCCCCI,-2.61% (inactive),
O=C1NC(=O)c2cc([N+](=O)[O-])ccc21,17.1% (inactive),
Cc1cc2c(OCC(CNC(C)(C)C)OC(=O)c3ccccc3)cccc2[nH]1 (stereo not drawn),4.84% [at 42.5 µM] (inactive),
CCOc1ccc(Cc2nccc3cc(OCC)c(OCC)cc23)cc1OCC,,18.8 µM (active)
C[C@@]12CCC[C@H]1[C@@H]1CC[C@H]3C[C@@H](O)CC[C@]3(C)[C@H]1CC2,,26.6 µM (active)
Cc1[nH]cnc1CN1CCc2c(c3ccccc3n2C)C1=O,14.1% [at 42.5 µM] (inactive),
Cc1cccc(O)c1N,17.7% (inactive),
Cc1ccccc1N=C(N)Nc1ccccc1C,-29.5% (inactive),
O[C@@H]1CO[C@H]2[C@@H]1OC[C@@H]2O,-10.6% [at 42.5 µM] (inactive),
CCC(=O)OC,18.7% (inactive),
CC1CC(C)C(=O)C1=O (stereo not drawn),-1.73% (inactive),
CC(C)(O)c1ccc(CNC(=O)c2cccnc2Oc2ccc3nonc3c2)cc1,17.2% (inactive),
CC1=C(CC=O)C(C)(C)CCC1,-4.98% (inactive),
CC(=O)NC1(c2cccc(F)c2)CCN(CC[C@@]2(c3ccc(Cl)c(Cl)c3)CN(c3ccccc3)C(=O)CO2)CC1,,38.7 µM (active)
C[C@@H](O)[C@H]1C(=O)N2C(C(=O)O)=C([C@H]3CCCO3)S[C@H]12,-1.69% [at 42.5 µM] (inactive),
O=C(OC(=O)c1ccccc1)c1ccccc1,-13.6% (inactive),
C=CC(C)(CCC=C(C)C)OC(=O)CC(C)C (stereo not drawn),-10.5% (inactive),
CC=C(Cl)Cl,-3.01% (inactive),
